# Reference: PubChem BioAssay (Tox21)
# Records with an inconclusive call do not appear. Entries that show only a call come without a potency. The source made the active and inactive calls. Calls come from the whole dose curve; as a rule, active = well fitted activation curve with a large enough effect in the repeat runs; inconclusive = weak or mixed curves; inactive = flat fitted curve, though single readings scatter.
# Experiment: A CellTox Green Cytotoxicity Assay to monitor cytotoxicity in HepG2 cells - 40 hour (AID 1224879); note: nearly all actives have a fitted effect of over 40% in size
# Conditions: CellTox Green fluorescence; series mostly up to 76.8 µM
# Text: National Center for Advancing Translational Sciences [NCATS]
# NIH Chemical Genomics Center [NCGC]
# U.S. Environmental Protection Agency [EPA]
# National Institutes of Environmental Health Sciences [NIEHS]
# National Toxicology Program [NTP]
# Cell-based models are critical for drug discovery. Determining the natural cytotoxic effects resulting from test compounds is an essential research activity. A CellTox Green Cytotoxicity Assay to monitor cytotoxicity in real time of continues cell culture during 40 hours of the compound treatment was used to screen Tox21 10K library compounds in HepG2 cells. CellTox Green Cytotoxicity Assay is a nonlytic, homogeneous, biofluorescent method to measure cytotoxicity in cell culture after experimental manipulation. The assay system uses a proprietary asymmetric cyanine dye that is excluded from viable cells but preferentially stains the dead cell's DNA. […] Viable cells produce no appreciable increases in fluorescence. Therefore, the fluorescence signal produced by the binding interaction with dead cell DNA is proportional to cytotoxicity.
# The mixture of HepG2 cell suspension and reagents were dispensed at 600cells/6 ul/well in 1536-well tissue culture treated black solid bottom plates using a Multidrop dispenser. After the assay plates were incubated at a 37 C/5% CO2 incubator for 5 hours, 23 nL of compounds dissolved in DMSO, positive and negative controls was transferred to the assay plate by a pintool work station. The plates were incubated at 37 C for 40 hours. The fluorescence intensity were measured at 0h, 8h, 16h, 24h, 32h and 40h time points using ViewLux plate reader during compound treatment.
# Potency is the fitted concentration of half-maximal effect.
row,SMILES,Potency
1,CC1(C)CC(N)CC(C)(C)N1,inactive
2,CCCCCCC(=O)c1ccccc1,inactive
3,N[C@H]1C(O)O[C@H](CO)[C@@H](O)[C@@H]1O (stereo not given in full),inactive
4,CCCCC(CC)COC(=O)CC#N (stereo not given),inactive
5,COc1cnc(NS(=O)(=O)c2ccc(N)cc2)nc1,inactive
6,CC(C)(C)NCC(O)COc1cccc2c1CCC(=O)N2 (stereo not given),inactive
7,CCCCCC(CC)OC(=O)CCCOc1ccc(Cl)cc1Cl (stereo not given),inactive
8,CCCCCCCCS(=O)(=O)O,inactive
9,CCC(=O)OCCOc1ccccc1,inactive
10,CCN1CCN(C(=O)N[C@@H](C(=O)N[C@@H]2C(=O)N3C(C(=O)O)=C(CSc4nnnn4C)CS[C@H]23)c2ccc(O)cc2)C(=O)C1=O,inactive
11,CC(=O)SC[C@@H](C)C(=O)N1CCC[C@H]1C(=O)N[C@@H](Cc1ccccc1)C(=O)O,inactive
12,N=C(N)S(=O)O,inactive
13,CC(CC(=O)Cl)CC(C)(C)C (stereo not given),inactive
14,O=C1Nc2ccccc2C1=O,inactive
15,Cc1cc(N)no1,inactive
16,CC[C@@]1(c2ccccc2)NC(=O)N(C)C1=O,inactive
17,COc1cc2nc(N3CCN(C(=O)C4CCCO4)CC3)nc(N)c2cc1OC (stereo not given),inactive
18,O=C(O)/C=C(\CC(=O)O)C(=O)O,inactive
19,Clc1ccc2c(c1)Nc1ccccc1S2,inactive
20,CCC(C)SSC(C)CC (stereo not given),inactive

row,SMILES,Potency
1,CCCC[O][Al]([O]CCCC)[O]CCCC,inactive
2,CC(C)(C)OC=O,inactive
3,CCOCCOCCOC(C)=O,inactive
4,O=S(=O)(O)c1cc(I)c(O)c2ncccc12,inactive
5,O=P(O)(O)C(O)(Cc1cccnc1)P(=O)(O)O,inactive
6,CN(C)c1cc(NC(=O)CNC(C)(C)C)c(O)c2c1C[C@H]1C[C@H]3[C@H](N(C)C)C(=O)C(C(N)=O)=C(O)[C@@]3(O)C(=O)C1=C2O,inactive
7,Cc1ccc(N)nc1,inactive
8,CCCCC(O)/C=C(C)/C=C/C=C/C(=O)N1CCCC1=O (stereo not given),inactive
9,O=CN1CCCCC1,inactive
10,CC(C)(O)CCCC1=CCC(C=O)CC1 (stereo not given),inactive
11,CCCCCCCCC1CO1 (stereo not given),inactive
12,CCOC(=O)CC,inactive
13,CCCC(C)C(O)CC (stereo not given),inactive
14,CCCCCCCCCCCC(C)=O,inactive
15,CC(C)(C)C(=O)CC(=O)C(C)(C)C,inactive
16,CCCOc1ccc(C(=O)OCCN(CC)CC)cc1N,inactive
17,CC(C)(C)c1ccc(N)cc1,61.7 µM (active)
18,CC(=O)/C=C/C=C1/C2CCC(C2)C1(C)C (stereo not given),inactive
19,O=S(=O)(O)c1ccc(Cl)cc1,inactive
20,C/C=C(\C)C(=O)OC/C=C(\C)CCC=C(C)C,inactive
